Here are results for eight molecules from PubChem BioAssay.

Assay [1] relates to Plasmodium falciparum Sir2 (PF13_0152, Sir2A). As to the kind of experiment: Plasmodium falciparum Sir2A binding compounds – biochemical, small-molecule microarray, 635 nm fluorescence, primary screen (AID 1098).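 Further: score merges spot fluorescence intensity with its signal-to-noise ratio.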 The settings on record: fluorescence 635 nm, higher = more signal.
Assay [2] in a line: probe aDKK1 binding to arrayed compounds – biochemical, biotinylated probe, 635/667 nm fluorescence, primary screen (AID 1099).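 Further: score merges 667nm spot fluorescence with signal to noise across triplicate slides.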 The conditions noted are these: small-molecule microarray, higher = more signal.
A short description of assay [3]: probe aCHRDL2 binding to arrayed compounds – biochemical, biotinylated probe, 635/667 nm fluorescence, primary screen (AID 1100). The settings on record: small-molecule microarray, higher = more signal.
A short description of assay [4]: change in splice reporter luminescence, either direction, cell-based, HEK293, spliceosome inhibition project, primary screen (AID 1101).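 Further: HEK293 cells carrying a splicing-competent luciferase reporter gene; test concentration not given here.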 The conditions noted are these: HEK293 splicing luciferase reporter, 24 h, higher = more signal, called active from +8 up or from −8 down.
Assay [5] addresses Fibroblast growth factor 10 (Homo sapiens) (UniProt O15520). As to the kind of experiment: compounds binding fibroblast growth factor 10 – biochemical, small-molecule microarray, 635 nm fluorescence, primary screen (AID 1102). The conditions noted are these: FGF10 binding, fluorescence 635 nm, higher = more signal.
The test system of assay [6] is glycogen synthase kinase-3 (GSK3A per assay name; protocol says GSK3B). In words: compounds binding glycogen synthase kinase-3 – biochemical, small-molecule microarray, 635 nm fluorescence, GSK3A, primary screen (AID 1103). Further: the record names both GSK3A and GSK3B. The settings on record: fluorescence 635 nm, higher = more signal.
The target in assay [7] is Epidermal growth factor receptor (Homo sapiens) (UniProt P00533). As to the kind of experiment: compounds binding epidermal growth factor receptor – biochemical, small-molecule microarray, 635 nm fluorescence, primary screen (AID 1104).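 Further: score merges 667 nm emission intensity with spot signal to noise over triplicate slides.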 The settings on record: EGFR binding, higher = more signal.
In assay [8] the target is Follistatin-related protein 3 (Homo sapiens) (UniProt O95633). In words: compounds binding follistatin-related protein 3 – biochemical, small-molecule microarray, 635 nm fluorescence, primary screen (AID 1105).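 Further: score merges emission near 667 nm and signal to noise per printed spot across three slides.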 The settings on record: FSTL3 binding, higher = more signal.
For assay [9], the target named is Dickkopf-related protein 1 (Homo sapiens) (UniProt O94907). As to the kind of experiment: small molecules binding DKK1 protein – biochemical, small-molecule microarray, 635 nm fluorescence scan, primary screen (AID 1106).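 Further: score merges emission near 667 nm with signal to noise over three replicate slides.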 The conditions noted are these: higher = more signal.
Assay [10] concerns Inhibin beta A chain (activin A). In words: small molecules binding activin A – biochemical, small-molecule microarray, 635 nm fluorescence scan, primary screen (AID 1107).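 Further: mouse activin A protein probed at 4.33 µg/mL on printed slides; score merges bound-protein fluorescence near 667 nm with spot signal-to-noise.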 The conditions noted are these: INHBA, higher = more signal.
The subject of assay [11] is Human papillomavirus type 1a protein E7 (residues 44-93). As to the kind of experiment: small molecules binding HPV E7 44-93 – biochemical, small-molecule microarray, residues 44-93, 635 nm fluorescence, primary screen (AID 1108).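 Further: E7 fragment applied at 1 µg/mL in TBST for 1 h at 4 C; score combines spot fluorescence with its signal to noise ratio.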 The conditions noted are these: fluorescence 635 nm, higher = more signal.
Assay [12] is described as follows: hepatitis C replication reporter changes, two-sided – Huh7 cells, luciferase reporter, HCV replication inhibitor project, primary screen (AID 1109).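 Further: huh7 hepatoma cells harbouring a luciferase neomycin HCV replicon reporter; luciferase luminescence as measure of HCV replicon replication; test concentration not given here.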 The conditions noted are these: Huh7 HCV replicon luciferase reporter, 48 h; higher = more signal.
Assay [13] deals with Left-right determination factor 2 (Homo sapiens) (UniProt O00292). As to the kind of experiment: small molecules binding LEFTY2 protein – biochemical, small-molecule microarray, 635 nm fluorescence scan, primary screen (AID 1110). The conditions noted are these: higher = more signal.
In assay [14] the target is Calmodulin-1 (Homo sapiens) (UniProt P0DP23). In words: small molecules binding calmodulin-1 with EGTA – biochemical, small-molecule microarray, Cy5-labelled CALM1, profiling panel (AID 1111).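 Further: labelled calmodulin applied in Tris saline Tween buffer holding calcium plus EGTA and DTT.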 The settings on record: Cy5-CALM1 binding fluorescence, higher = more signal.
For assay [15] the target is unchanged. In words: small molecules binding Ca-loaded calmodulin-1 – biochemical, small-molecule microarray, Cy5-labelled CALM1, plus calcium, artefact control for SMM control-protein annotation, profiling panel (AID 1112).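 Further: score merges spot fluorescence with signal to noise from triplicate slides.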 The settings on record: Cy5-CALM1 binding fluorescence, higher = more signal.
Assay [16] can be described thus: probe aWnt5a binding to arrayed compounds – biochemical, biotinylated probe, 635/667 nm fluorescence, primary screen (AID 1113).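 Further: score merges 667 nm fluorescence intensity with signal-to-noise per printed feature.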 The conditions noted are these: small-molecule microarray, higher = more signal.
The nature of assay [17]: probe aShh binding to arrayed compounds – biochemical, biotinylated probe, 635/667 nm fluorescence, primary screen (AID 1114).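 Further: probe is biotin-labelled aShh protein from a stem cell growth factor screen; measures binding of labelled protein to compounds printed on the slide; score merges feature fluorescence at 667 nm with signal-to-noise.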 The conditions noted are these: small-molecule microarray, higher = more signal.
Assay [18] can be described thus: probe aNog binding to arrayed compounds – biochemical, biotinylated probe, 635/667 nm fluorescence, primary screen (AID 1115).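 Further: probe is biotinylated aNog protein used at 0.15 µg/mL for 1 h at 4 C; z-score combines 667 nm fluorescence of each spot with its signal to noise.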 The settings on record: small-molecule microarray, higher = more signal.
Assay [19] has as its target Torsin-1A-interacting protein 1 (Homo sapiens) (UniProt Q5JTV8). In words: compound microarray binding of lysate hLAP1 – cell lysate, small-molecule microarray, COS7 lysate, 635/667 nm fluorescence, primary screen (AID 1116). The settings on record: 635 nm fluorescence, higher = more signal.
The target in assay [20] is Alpha-bungarotoxin (Bungarus multicinctus) (UniProt P60615). As to the kind of experiment: compounds binding labelled alpha-BTX control protein – biochemical, small-molecule microarray, Alexa647 label, 635/667 nm fluorescence, artefact control for SMM control protein annotation, profiling panel (AID 1117). The conditions noted are these: alpha-BTX-A647 binding fluorescence, higher = more signal.

Calls of active or inactive are those of the source.

Chain of Alpha-bungarotoxin (Bungarus multicinctus) (P60615 whole entry, looked up): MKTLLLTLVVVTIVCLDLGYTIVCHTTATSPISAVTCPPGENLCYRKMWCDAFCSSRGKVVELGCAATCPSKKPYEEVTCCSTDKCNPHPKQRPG
Chain of Epidermal growth factor receptor (Homo sapiens) (P00533 whole entry, looked up): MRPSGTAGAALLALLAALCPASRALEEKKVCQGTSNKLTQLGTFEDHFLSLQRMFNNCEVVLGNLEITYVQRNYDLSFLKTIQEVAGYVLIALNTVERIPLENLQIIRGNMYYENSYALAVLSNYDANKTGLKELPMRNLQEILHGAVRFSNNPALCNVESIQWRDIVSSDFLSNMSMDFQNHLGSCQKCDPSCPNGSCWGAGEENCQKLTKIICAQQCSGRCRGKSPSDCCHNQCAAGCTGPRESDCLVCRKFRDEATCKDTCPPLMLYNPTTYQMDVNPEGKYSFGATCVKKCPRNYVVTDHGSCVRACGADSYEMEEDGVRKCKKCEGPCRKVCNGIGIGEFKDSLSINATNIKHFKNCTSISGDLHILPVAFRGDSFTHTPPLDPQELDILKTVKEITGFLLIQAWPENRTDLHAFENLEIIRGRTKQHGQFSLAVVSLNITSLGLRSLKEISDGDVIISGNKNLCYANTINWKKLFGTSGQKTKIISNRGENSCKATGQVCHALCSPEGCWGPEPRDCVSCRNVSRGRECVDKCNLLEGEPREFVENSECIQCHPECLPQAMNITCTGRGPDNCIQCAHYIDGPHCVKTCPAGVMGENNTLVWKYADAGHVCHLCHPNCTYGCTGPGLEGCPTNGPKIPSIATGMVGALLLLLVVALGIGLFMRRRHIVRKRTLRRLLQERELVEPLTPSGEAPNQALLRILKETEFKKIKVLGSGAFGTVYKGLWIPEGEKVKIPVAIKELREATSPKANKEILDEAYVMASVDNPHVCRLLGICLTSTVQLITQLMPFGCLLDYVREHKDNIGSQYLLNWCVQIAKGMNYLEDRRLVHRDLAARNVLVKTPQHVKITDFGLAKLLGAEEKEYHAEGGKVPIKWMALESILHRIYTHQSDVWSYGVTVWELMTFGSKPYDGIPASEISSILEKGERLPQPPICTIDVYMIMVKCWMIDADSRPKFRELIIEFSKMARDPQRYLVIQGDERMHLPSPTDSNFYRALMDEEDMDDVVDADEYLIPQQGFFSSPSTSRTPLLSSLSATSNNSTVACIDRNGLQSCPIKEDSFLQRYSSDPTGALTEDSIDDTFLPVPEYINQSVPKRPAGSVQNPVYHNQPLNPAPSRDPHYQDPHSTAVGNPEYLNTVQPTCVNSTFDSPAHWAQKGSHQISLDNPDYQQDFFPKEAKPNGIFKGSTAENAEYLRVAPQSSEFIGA
Chain of Dickkopf-related protein 1 (Homo sapiens) (O94907 whole entry, looked up): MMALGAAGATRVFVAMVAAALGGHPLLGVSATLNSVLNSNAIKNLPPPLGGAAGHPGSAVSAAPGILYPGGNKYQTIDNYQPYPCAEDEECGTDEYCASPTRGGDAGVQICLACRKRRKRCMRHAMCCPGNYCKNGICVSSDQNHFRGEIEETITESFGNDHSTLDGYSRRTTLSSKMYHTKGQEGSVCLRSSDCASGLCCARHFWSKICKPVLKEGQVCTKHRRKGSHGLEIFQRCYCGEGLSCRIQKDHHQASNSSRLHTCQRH
Chain of Torsin-1A-interacting protein 1 (Homo sapiens) (Q5JTV8 whole entry, looked up): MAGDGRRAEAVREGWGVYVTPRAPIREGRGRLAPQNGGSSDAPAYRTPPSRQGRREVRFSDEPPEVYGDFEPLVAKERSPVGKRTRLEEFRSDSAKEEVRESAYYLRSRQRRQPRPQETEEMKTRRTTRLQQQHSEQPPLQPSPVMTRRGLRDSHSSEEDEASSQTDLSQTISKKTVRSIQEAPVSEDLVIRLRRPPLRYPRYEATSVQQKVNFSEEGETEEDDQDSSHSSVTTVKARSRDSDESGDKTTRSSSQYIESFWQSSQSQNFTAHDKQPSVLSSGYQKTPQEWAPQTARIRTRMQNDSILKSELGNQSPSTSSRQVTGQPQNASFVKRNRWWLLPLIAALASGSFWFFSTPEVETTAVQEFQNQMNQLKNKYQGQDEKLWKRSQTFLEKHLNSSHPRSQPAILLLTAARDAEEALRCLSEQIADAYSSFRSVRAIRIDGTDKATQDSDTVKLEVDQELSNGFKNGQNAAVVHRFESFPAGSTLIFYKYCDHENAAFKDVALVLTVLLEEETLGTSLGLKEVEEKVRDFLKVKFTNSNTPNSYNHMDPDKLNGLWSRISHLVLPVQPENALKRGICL
Chain of Follistatin-related protein 3 (Homo sapiens) (O95633 whole entry, looked up): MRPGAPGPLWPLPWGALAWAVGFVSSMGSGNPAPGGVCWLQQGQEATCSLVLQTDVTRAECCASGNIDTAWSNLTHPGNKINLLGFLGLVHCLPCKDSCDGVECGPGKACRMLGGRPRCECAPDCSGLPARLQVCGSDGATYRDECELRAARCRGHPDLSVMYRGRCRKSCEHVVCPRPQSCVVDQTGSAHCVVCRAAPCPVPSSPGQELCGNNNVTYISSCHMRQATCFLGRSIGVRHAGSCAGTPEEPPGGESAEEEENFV
Chain of Fibroblast growth factor 10 (Homo sapiens) (O15520 whole entry, looked up): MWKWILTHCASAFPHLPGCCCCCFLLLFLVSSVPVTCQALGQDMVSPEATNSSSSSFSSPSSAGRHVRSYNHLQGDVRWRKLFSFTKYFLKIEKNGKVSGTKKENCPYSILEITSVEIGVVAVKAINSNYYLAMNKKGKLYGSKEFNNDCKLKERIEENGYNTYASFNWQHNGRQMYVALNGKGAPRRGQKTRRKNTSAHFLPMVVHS
Chain of Left-right determination factor 2 (Homo sapiens) (O00292 whole entry, looked up): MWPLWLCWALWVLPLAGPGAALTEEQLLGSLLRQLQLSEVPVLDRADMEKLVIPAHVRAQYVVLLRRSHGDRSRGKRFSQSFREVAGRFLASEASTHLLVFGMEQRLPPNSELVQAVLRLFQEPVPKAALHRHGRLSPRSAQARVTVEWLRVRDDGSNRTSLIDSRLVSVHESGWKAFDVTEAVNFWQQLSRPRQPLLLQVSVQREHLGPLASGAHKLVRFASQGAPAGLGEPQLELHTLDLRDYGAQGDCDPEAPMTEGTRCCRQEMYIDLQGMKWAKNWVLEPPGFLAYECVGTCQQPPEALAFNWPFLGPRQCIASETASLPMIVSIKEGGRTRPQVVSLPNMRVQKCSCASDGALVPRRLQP

For the molecule `COCCOC(=O)N1C(=O)[C@@]2(c3cc(C#CCCO)ccc31)[C@H](c1ccccc1OCCO)N1[C@H](c3ccccc3)[C@H](c3ccccc3)OC(=O)[C@H]1[C@@H]2C(N)=O`, the composite z-score in assay [1] is 1.3; in [2], -0.154; in assay [3] it was 0.0318; in assay [5], 1.19; in assay [6], 1.21; in assay [7] it was 0.312. The composite z-score in assay [8] was 1.05; in assay [9] it was 0.433; in assay [10], -0.0938; in assay [11] it was 1.41; in assay [13], 0.416; in assay [14] it was 1.25. Also, the composite z-score in [15] was -0.0732; in assay [16], 0.002; in assay [17], 0.0204; in [18], -0.467; in assay [19], 0.606; in [20], 1.23. Moreover, the z-score in [4] was -1.51 (inactive); in assay [12], -1.64.

As for `COc1ccc([Si](C)(C)[C@@H]2[C@@H](CC(=O)N3Cc4ccccc4C[C@H]3CO)O[C@]3(C(=O)N(Cc4ccc(N5CCOC5=O)cc4)c4ccccc43)[C@H]2C)cc1`, the composite z-score is 1.09 in [1]; -0.115 in [2]; -0.271 in assay [3]; 0.723 in assay [5]; 0.969 in assay [6]; 0.916 in assay [7]. The composite z-score in assay [8] was 1.24; in [9] it was 0.945; in [10], 1.03; in [11] it was 0.225; in assay [13], 0.874; in [14] it was -0.422. The composite z-score is -0.497 in [15]; -0.119 in assay [16]; 0.0639 in assay [17]; -0.339 in [18]; 1.86 in assay [19]; 1.42 in assay [20]. The z-score in assay [4] was -1.36 (inactive); in assay [12] it was -3.78.

As for `COC(=O)[C@@]1(Cc2ccc(F)cc2)[C@H]2c3cc(C(=O)N4CCCC4)n(CCc4ccccn4)c3C[C@H]2CN1C(=O)c1ccccc1`, the composite z-score is 0.785 in [1]; 0.507 in assay [2]; 1.02 in assay [3]; 0.577 in assay [5]; -0.73 in assay [6]; -0.559 in assay [7]. Moreover, the composite z-score in [8] is -0.575; in [9] it was -0.554; in assay [10] it was 0.987; in [11] it was 0.724; in assay [13] it was -0.27; in assay [14], 1.16. In addition, the composite z-score in assay [15] was 0.42; in assay [16], 0.136; in assay [17], 0.887; in assay [18], 1.53; in [19], 0.294; in assay [20], 0.0045. For the same molecule, the z-score in assay [4] is -1.31 (inactive); in assay [12] it was -0.74.

As for `COC(=O)[C@@]1(Cc2ccc(OC)cc2)[C@H]2c3cc(C(=O)N4CCCC4)n(Cc4ccc(C(F)(F)F)nc4)c3C[C@H]2CN1C(=O)c1ccccc1`, the composite z-score was 1.27 in assay [1]; 0.0202 in assay [2]; 0.872 in assay [3]; 0.69 in assay [5]; -0.478 in assay [6]; 0.282 in assay [7]. The composite z-score in assay [8] was 0.11; in assay [9] it was -0.301; in assay [10], 0.918; in assay [11], 0.381; in [13], -0.412; in assay [14] it was 0.0624. Also, the composite z-score in assay [15] was -0.954; in [16], 0.037; in [17], -0.153; in assay [18], 0.374; in assay [19], 0.476; in [20] it was -0.075. Moreover, the z-score in assay [4] was -4.53 (inactive); in assay [12], -2.25.

With `CCCNC(=O)[C@@]1(c2ccc([N+](=O)[O-])cc2)CC(=O)N(C(C)C)[C@@H]1c1ccc(CO)cc1`, the composite z-score in [1] was 0.928; in assay [2], -0.0525; in assay [3], 0.985; in assay [5], -0.853; in [6], -0.664; in assay [7], -1.52. For the same molecule, the composite z-score is -0.546 in [8]; -0.695 in assay [9]; -0.251 in assay [10]; -0.603 in [11]; -0.649 in assay [13]; -0.168 in assay [14]. Also, the composite z-score in assay [15] is 0.263; in assay [16] it was -0.18; in [17], -0.138; in assay [18] it was -0.326; in [19], -0.824; in [20], -0.276. Moreover, the z-score is -0.27 (inactive) in [4] and 0.0828 in [12].

On to `C=C(CCCC)/C(=C/C[C@H](OC(=O)c1ccncc1)c1ccccc1OCCO)c1cc(C(=O)OC)ccc1OC`, for which the composite z-score in assay [1] is 0.209; in assay [2], -0.126; in [3], 0.023; in [5] it was 0.864; in assay [6], 0.325; in [7], 0.0323. Further, the composite z-score in assay [8] is 0.636; in assay [9] it was 0.273; in assay [10], 1.17; in assay [11] it was 1.22; in [13], -0.015; in assay [14], -0.0646. Further, the composite z-score in [15] was -0.636; in assay [16], -0.0331; in assay [17], 0.0684; in [18] it was -0.305; in [19] it was 0.869; in assay [20], -0.056. The figures for the z-score in assay [4] and in assay [12] were -0.63 (inactive) and -2.89, respectively.

For the molecule `O=C1O[C@@H](c2ccccc2)[C@@H](c2ccccc2)N2[C@@H](c3ccccc3OCCO)[C@]3(C(=O)Nc4ccc(C#CCCO)cc43)[C@@H](C(=O)NC[C@H](O)c3ccccc3)[C@H]12`, the composite z-score in assay [1] was 1.69; in [2], 1.93; in [3], 1.51; in assay [5], 0.428; in [6] it was -0.0642; in [7], 0.249. Besides, the composite z-score in assay [8] was 1.35; in assay [9], 0.172; in assay [10], 1.41; in assay [11], 1.49; in assay [13], -0.274; in [14], 2.34. Further, the composite z-score was 0.953 in [15]; 0.489 in [16]; -0.212 in assay [17]; 2.45 in assay [18]; 2.7 in assay [19]; 2.55 in assay [20]. For the same molecule, the z-score in assay [4] is -0.393 (inactive); in assay [12], -0.871.

For `COC(=O)[C@@]1(Cc2ccc(F)cc2)[C@H]2c3cc(C(=O)N(C)C)n(CCc4ccc(O)c(O)c4)c3C[C@H]2CN1C(=O)c1ccccc1`, the composite z-score in assay [1] is 0.681; in assay [2] it was 0.52; in [3], 0.828; in assay [5] it was 0.842; in [6], -0.292; in [7], -0.147. The composite z-score was -0.439 in [8]; -0.372 in assay [9]; 0.239 in [10]; 0.148 in assay [11]; -0.0362 in assay [13]; 0.584 in assay [14]. Moreover, the composite z-score in assay [15] was 0.813; in [16] it was 0.183; in assay [17], -0.214; in assay [18], 0.2; in [19] it was 1.18; in assay [20], 0.0055. The z-score in assay [4] was 0.692 (inactive); in assay [12], -1.78.
